About 83,000 compounds went through this panel and 20% of them were active in at least one assay; those are over-represented in the sample as a whole.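 Values shown are percent growth following 48 h exposure of cells in 96-well plates to a single concentration of compound; below 10 was considered active.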 A number with no mark means an inactive call. Activity calls are given as the source filed them.

This experiment concerns CCRF-CEM leukemia. As to the kind of experiment: NCI-60 one-dose screen, 48 h (100 = growth as untreated, 0 = no growth, -100 = all killed). The note with it: 10 µM. Here is the method:
Growth inhibition of the CCRF-CEM human tumor cell line is measured as a screen for anti-cancer activity. Cells are grown in 96 well plates and exposed to the test compound for 48 hours. Compounds are tested at a single concentration, which is 10^-5 M for most compounds. The reported endpoint is percent growth (GI% or GIPRCNT), where numbers from 0 - 100% represent growth inhibition, and numbers from -100% - 0 represent cell death. For example, a value of 40 represents 60% growth inhibition. A value of 0 means no net growth occurred over the course of the experiment. A value of -40 indicates 40% of cells at the beginning of the experiment died by the end of the experiment. A value of -100 means all cells are dead at the end of the experiment.
NCI-60 Human Tumor Cell Lines Screen was performed using the standard one-dose NCI protocol, which is described in more detail at https://dtp.cancer.gov/discovery_development/nci-60/default.htm.
Compounds with GIPRCNT values below 10 were considered active. Activity score was based on GIPRCNT using the following formula: […]
Score is 0 for GIPRCNT values of 100 or above, 50 for GIPRCNT values of 0, and 100 for GIPRCNT values of -100.
`Nc1ccc2cc(S(=O)(=O)O)cc(O)c2c1N=Nc1ccc(F)cc1`: the growth was 106%.

For the compound `N=C(N)c1ccc(-c2ccc(-c3ccccc3)o2)nc1`, the growth was 82.5%.

As to `O=C(O)CC(Cl)C(Cl)CC(=O)O` (stereo not given), the growth was 89.9%.

On to `CN(C)c1ccc(/C=C/C=N/NC(=O)c2cc(O)c(O)c(O)c2)cc1`, for which the growth is 16.1%.

`Nc1c(C(=O)Nc2cccc3ccccc23)sc2nc3c(cc12)C(=O)CCC3`: the growth was 7.9% (active).

Consider `CC(=O)c1cc(Cl)ccc1O`, for which the growth is 100%.

As for `COc1cc(Cl)cc(-c2nn(-c3cccc(NC(=O)Nc4ccc(Cl)c(Cl)c4)c3)cc2-c2ccncc2)c1`, the growth was 5.73% (active).

As for `O=C1/C(=C\c2ccc(F)cc2)CN(C(=O)c2ccccc2)C/C1=C\c1ccc(F)cc1`, the growth is -12.6% (active).

For the compound `O=c1oc2cc(OS(=O)(=O)c3ccccc3)ccc2c2c1CCCCC2`, the growth was 37.2%.

On to `O=C(Nc1cccc(Br)c1)c1cc(=O)[nH]c2ccccc12`, for which the growth was 84.9%.

For `Clc1cc2c(c(CSc3nc4ccccc4n4cccc34)c1)OCOC2`, the growth was 93.7%.

`ClCC#CCSc1ncnc2c1ncn2CC#CCCl`: the growth is 14.9%.

With `O=C1c2ccc3c4c(ccc(c24)C(=O)N1CCNCc1ccccc1)C(=O)N(CCNCc1ccccc1)C3=O`, the growth is -6.55% (active).

For the compound `O=C(N/N=C/c1ccccc1)C(Oc1ccccc1)c1ccccc1` (stereo not given), the growth is 93.7%.

`O=C(Nc1cccc(-n2cc(-c3ccncc3)c(-c3cc(O)cc(Cl)c3)n2)c1)Nc1ccc(Cl)c(C(F)(F)F)c1`: the growth was 9.31% (active).

For `C#Cc1ccc(-n2c(/C=C/c3ccc(Cl)c(F)c3)nc3ncccc3c2=O)cc1`, the growth was 1.54% (active).

As to `COc1ccc(-c2nc(-c3nc4cc(Cl)c(Cl)cc4[nH]3)c3ccccn23)cc1`, the growth was 79.1%.

Regarding `COc1ccc(-c2nc3ccccn3c2-c2nnc(-c3cc(OC)c(OC)c(OC)c3)o2)cc1`, the growth was 88.4%.

For the compound `O=C(CNC(=O)OCc1ccccc1)NCC(=O)Oc1ccc([N+](=O)[O-])cc1`, the growth is 109%.

Take `O=S(=O)(NCCCNc1nccc(-c2c(-c3ccc(F)cc3)nc3sccn23)n1)c1ccc(F)cc1`: the growth is 17.5%.

For `COc1cc(C)ccc1C(=O)c1ccc(C)cc1OC`, the growth is 14.4%.

`Cc1ccc(NC(=O)Nc2c(Cl)cccc2Cl)cn1`: the growth is 69.5%.

As for `O=C1N=NC2=C1c1c3ccccc3c(O)n1CC2`, the growth was 97.1%.

Regarding `Cc1ccc2oc3nc(C)c(C(=O)NCc4ccccc4)cc3c(=O)c2c1`, the growth is 76.4%.

Turning to `C[C@@H]1C=C2C(=O)O[C@@H]3CC[C@H](C1)[C@]23O`, the growth is 18.6%.

Take `COc1cc(-c2nnc(-c3c(-c4ccc(F)cc4)nc4ccccn34)o2)cc(OC)c1OC`: the growth is 89.1%.

Take `Clc1ccc(Nc2ccnc(NCCCNc3ccnc4cc(Cl)ccc34)n2)cc1`: the growth is -19.9% (active).

Regarding `Cc1cccc(Cl)c1NC(=O)c1ccc2nc(NC(=O)NC3CCN(C)CC3)sc2c1`, the growth is 83%.

On to `O=C(C[P+](c1ccccc1)(c1ccccc1)c1ccccc1)C[P+](c1ccccc1)(c1ccccc1)c1ccccc1`, for which the growth was -24% (active).

For the compound `CCCCCCCCCCCCCC[n+]1ccc(C(N)=O)cc1`, the growth was 2.78% (active).

For the compound `CN1c2ccccc2[C@]2(Cc3ccccc3)Cc3ccccc3N[C@H]12`, the growth is 92.2%.

Regarding `COc1ccccc1/C=C/C(=O)c1ccccc1`, the growth is 29%.

Take `O=C(Nc1ccc(Cl)c(Cl)c1)Nc1c(Oc2ccc(Cl)c(Cl)c2)ccc(Cl)c1S(=O)(=O)O`: the growth was 13.5%.

Take `CCOCCOCCOCCOCCOCCOCCOCCOCCOCCO` (tested in a mixture with another compound): the growth was -39.9% (active).

With `COc1ccc2c(c1)sc1nc(-c3ccccc3)c(-c3ccc(O)c(OC)c3)n12`, the growth is 78.1%.

As for `COc1ccc(-c2nc3sc(-c4ccccc4)c(-c4ccccc4)n3c2/C=C/C(=O)c2ccccn2)cc1`, the growth is 52.4%.

For `COc1ccc(Nc2ccnc(NCCNc3ccnc4cc(Cl)ccc34)n2)cc1`, the growth is 42.1%.

`CCC(=O)N1C/C(=C/c2ccc(Cl)cc2)C(=O)/C(=C/c2ccc(Cl)cc2)C1`: the growth was -11.1% (active).

Regarding `COc1cc(-c2nc(-c3nnc(-c4ccccc4Cl)o3)c3ccccn23)cc(OC)c1OC`, the growth is 51.4%.

With `CSC1=NCCCC1`, the growth is 103%.
